From PubChem BioAssay (NCATS)
Several values for one entry are separate records, joined by “and”; a condition that tells them apart may be missing. Equal values may be shown once. Results filed as inconclusive are left out. Activity calls are given as the source filed them. Unless noted, calls follow the shape of the dose curve; as a rule, active = well fitted curve in the direction sought with a large enough effect; inconclusive = small, poorly fitted or top-dose-only effect, or another doubt; inactive = no such curve, though single readings can be large; an effect the other way counts as inactive or inconclusive.

Experiments:
[1] = Cell Viability - BJ (AID 421; calls by dose curve;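 also: potency is read from the fitted curve at half-maximal effect; cells exposed to compound for 40 hours at 37 °C before readout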); conditions: BJ fibroblast viability, qHTS
Method in brief: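 Cytotoxicity as drop in intracellular ATP (CellTiter-Glo, 20 min RT) after 40 hr compound exposure of BJ fibroblasts at 37 °C. Titrations scaled between DMSO and 100 uM tamoxifen, Hill-fitted for AC50.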

[2] = Cell Viability - HUV-EC-C (AID 542); conditions: HUV-EC-C endothelial cell viability, qHTS; series mostly up to 92.2 µM;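 also: cells exposed to compound for 40 hours; % is scaled to controls: 0 for no effect and ±100 for the full control effect; nearly all actives have a fitted effect of over 35% in size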
Method in brief: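 CellTiter-Glo luminescence measured ATP loss in HUV-EC-C cells (1000/well) after 40 hr compound exposure at 37 °C, in complete culture medium. Concentration-response data were Hill-fitted to give AC50.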

[3] = Cellular Toxicity (caspase-3) HUV-EC-C (AID 656); conditions: HUV-EC-C cells, caspase-3 activation (apoptosis), vehicle = 0, 100 µM tamoxifen = 100%; series mostly up to 92.2 µM
Method in brief: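 Read-out: luminescence proportional to caspase 3/7 activity, measured 20 min after adding Caspase-Glo 3/7 reagent. Cells (HUV-EC-C) had received compound for 16 hr at 37°C. Increases relative to DMSO and 100 uM tamoxifen gave concentration-response AC50 values.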

[4] = Cellular Toxicity (caspase-3) MRC-5 (AID 659); conditions: MRC-5 cells, luminescence, normalized: DMSO 0%, 10 µM staurosporine 100%; series mostly up to 91.7 µM
Method in brief: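 MRC-5 fibroblasts, 1500/well; 16 h cpd, 37 °C; Caspase-Glo 3/7, 1 h RT; lumi read. Norm: DMSO = 0%, 10 uM staurosporine = 100%. Hill-fit AC50 from qHTS conc-response.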

[5] = Cellular Toxicity (caspase-3) Mesangial (AID 660); conditions: mesangial cells, normalized: DMSO 0%, 100 µM tamoxifen 100%; series mostly up to 91.7 µM;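 also: cells exposed to compound for 16 h before the caspase read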
Method in brief: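 Caspase 3/7 activation measured by Caspase-Glo 3/7 luminescence (20 min, room temperature) following 16 h exposure of mesangial cells (1000/well); AC50 from Hill-equation fit, normalized to DMSO and 100 uM tamoxifen.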

[6] = Cellular Toxicity (caspase-3) SK-N-SH (AID 661); conditions: SK-N-SH caspase-3 activation, qHTS; series mostly up to 91.7 µM
Method in brief: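 Caspase 3/7 activation was read by luminogenic substrate cleavage after 16 hour treatment of SK-N-SH cells. Signal was scaled between DMSO and 10 uM staurosporine, and concentration-response data were fitted with the Hill equation for AC50.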

[7] = Cellular Toxicity (caspase-3) Hek293 (AID 664); conditions: HEK293 caspase-3 activation, DMSO = 0%, 100 µM tamoxifen = 100%; at 92.2 µM (top of the series);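 also: cells exposed to compound for 16 h at 37 °C before readout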
Method in brief: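 Concentration-response qHTS: caspase 3/7 activation measured by luminescent aminoluciferin substrate cleavage after 16 h compound exposure of Hek 293 cells. AC50 from Hill equation, with DMSO as basal and 100 uM tamoxifen as 100%.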

[8] = Cellular Toxicity (caspase-3) NIH 3T3 (AID 666); conditions: NIH 3T3 caspase-3 activation, apoptosis/toxicity; series mostly up to 92.2 µM;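 also: caspase signal read after 16 h compound exposure; 0% = DMSO basal and 100% = 100 µM tamoxifen stimulation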
Method in brief: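 Caspase-Glo 3/7 luminescence reported caspase activation in 1000 NIH 3T3 cells/well after 16 h compound exposure at 37 C. DMSO set basal and 100 uM tamoxifen set 100% stimulation; concentration-response modeled with the Hill equation for AC50.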

[9] = MultiTox-Fluor Cytotoxicity Assay - LYMP1-001 - Dead Cells (AID 946); conditions: LYMP1-001 lymphoblastoid cells, dead-cell protease fluorescence; series mostly up to 92.2 µM
Method in brief: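 Cytotoxicity as increased dead-cell protease fluorescence (bis-AAF-R110, 485/520 nm), read 60 min after MultiTox-Fluor reagent. Human lymphoblastoid line exposed 16 h; Hill-fitted AC50, with DMSO as 0% and 15 uM tetraoctylammonium bromide as 100%.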

[10] = Cell Viability - LYMP1-002 - Assay at 16 hr (AID 948); conditions: LYMP1-002 lymphoblastoid cell viability; series mostly up to 92.2 µM;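 also: 0% = DMSO alone and full effect = 92 µM tetraoctylammonium bromide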
Method in brief: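 Acute cytotoxicity is scored as a concentration-dependent fall in intracellular ATP in a human lymphoblastoid line (LYMP1-002) after 16 hr compound exposure at 37 C, measured by luciferase luminescence.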

[11] = MultiTox-Fluor Cytotoxicity Assay - LYMP1-003 - Live Cells (AID 962); conditions: LYMP1-003 lymphoblastoid cells, MultiTox-Fluor live-cell protease fluorescence; series mostly up to 92.2 µM;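 also: 0% = DMSO only and full loss = 92 µM tetraoctylammonium bromide; cytotoxic hits lower the live-cell protease signal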
Method in brief: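 Live-cell protease activity (GF-AFC substrate, 405/510 nm, 60 min at room temperature) after 16 h, 37 C compound exposure of human lymphoblastoid LYMP1-003 cells; concentration-response fitted to the Hill equation for AC50.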

[12] = Cell Viability - LYMP2-003 (AID 965); conditions: LYMP2-003 lymphoblastoid cell viability; series mostly up to 92.2 µM;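 also: cells exposed to compounds for 24 h before reading; 0% = DMSO only and full effect = 92 µM tetraoctylammonium bromide; nearly all actives have a fitted effect of over 50% in size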
Method in brief: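 Acute cytotoxicity is scored as a concentration-dependent drop in intracellular ATP, measured by luciferase luminescence in human lymphoblastoid cells treated for 24 hours at 37 C. AC50 values derive from Hill-equation modelling.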

[13] = Cell Viability - LYMP2-013 (AID 970); conditions: LYMP2-013 lymphoblastoid cells viability; series mostly up to 92.2 µM;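 also: 0% = DMSO only and full inhibition = tetraoctylammonium bromide control; nearly all actives have a fitted effect of over 55% in size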
Method in brief: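 qHTS cytotoxicity: ATP-dependent luminescence (CellTiter-Glo, 30 min room temperature) read after 24 h compound exposure at 37 C of 2500 LYMP2-013 lymphoblastoid cells per well. Concentration-response fitted with Hill equation to give AC50.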

[14] = Cell Viability - LYMP2-015 (AID 971); conditions: LYMP2-015 lymphoblastoid cell viability; series mostly up to 92.2 µM;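 also: 0% = DMSO only and full effect = 92 µM tetraoctylammonium bromide; nearly all actives have a fitted effect of over 55% in size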
Method in brief: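 Cytotoxicity readout: decrease in intracellular ATP (CellTiter-Glo luminescence) in 2500 LYMP2-015 lymphoblastoid cells/well after 24 h compound exposure at 37 C. Concentration-response data fitted with the standard Hill equation to give AC50.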

[15] = Cell Viability - LYMP2-017 (AID 972); conditions: LYMP2-017 lymphoblastoid cell viability; series mostly up to 92.2 µM;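 also: cells exposed to compound for 24 hours at 37 °C; % is scaled to controls: 0 for no effect and ±100 for the full control effect; nearly all actives have a fitted effect of over 55% in size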
Method in brief: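 CellTiter-Glo luminescence (cellular ATP, 30 min RT) measured cytotoxicity after 24 hr compound treatment at 37 C. Cells were a human lymphoblastoid line, LYMP2-017, plated at 2500/well and incubated 5 hr first; concentration-response fitted with Hill equation for AC50.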

[16] = Cell Viability - LYMP2-007 (AID 979); conditions: LYMP2-007 lymphoblastoid cell viability; series mostly up to 92.2 µM;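 also: cells exposed to compound for 24 h before reading; 0% = DMSO only and the negative end = 92 µM tetraoctylammonium bromide; nearly all actives have a fitted effect of over 60% in size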
Method in brief: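 AC50 values come from Hill-equation fits of luminescent intracellular ATP (CellTiter-Glo, 30 min, room temperature) following 24 h compound exposure at 37 C. Cells: LYMP2-007 lymphoblastoid line, 2500 per well, in complete culture medium.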

[17] = qHTS Assay for Identification of Small Molecule Inducers of Hypoxia Response (AID 2120; active = well fitted curve in the direction sought with a large enough effect in the signal ratio, with a control signal flat, not every such curve was filed as active; the % refers to the signal ratio; also: 0% is about no effect); conditions: hypoxia response reporter cells, beta-lactamase ratio readout; series mostly up to 104 µM
Method in brief: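 Reporter induction read as the CCF4 blue/green (460nm/530nm) emission ratio after 2.5 h dye loading at room temperature. ME-180 HRE-beta-lactamase cells received titrated compounds for 17 h at 37 degrees Celsius; AC50 values derived.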

[18] = molecular target: Peroxisome proliferator-activated receptor alpha (Homo sapiens) (UniProt Q07869); experiment: qHTS assay for small molecule agonists of the peroxisome proliferator-activated receptor alpha (PPARalpha) signaling pathway (AID 651778); conditions: PathHunter PPARalpha complementation, chemiluminescence, 6 h; hits give high values; also: % of control where 0% means no effect
Method in brief: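 Enzyme-fragment complementation assay in which ligand-bound PPARalpha translocates and forms an active enzyme that generates chemiluminescence. Cells were plated overnight, exposed to compound for 6 hr at 37 C, and then given detection reagent for 60 min at room temperature.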

[19] = qHTS assay for small molecule agonists of the antioxidant response element (ARE) signaling pathway measured by Nrf2-dependant transcriptional activity - cell viability counter screen (AID 720653; active = well fitted curve in the direction sought with a large enough effect in the repeat runs; an effect the other way counts as inactive or inconclusive; also: % is scaled to controls: 0 for no effect and ±100 for the full control effect); conditions: ARE-bla HepG2 viability, CellTiter-Glo ATP luminescence, 16 h; hits give low values
Method in brief: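 ARE-bla HepG2 cells treated with compounds for 16 h at 37C; this counter screen measures viability as intracellular ATP by CellTiter-Glo luminescence after 30 min at room temperature.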

[20] = qHTS assay for cell viability of the p53RE-bla HCT-116 cell line (AID 743292); conditions: p53RE-bla HCT-116 viability, ATP luminescence, 16 h; series mostly up to 95 µM; also: % is scaled to controls: 0 for no effect and ±100 for the full control effect; nearly all actives have a fitted effect of over 55% in size
Method in brief: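 Compound-exposed HCT-116 (p53RE-bla) cells, 4,000 per well, were kept 16 h at 37 C following a 5 h preincubation. Cell number was estimated from total ATP by CellTiter-Glo luminescence read after 30 min at room temperature.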

Chain of Peroxisome proliferator-activated receptor alpha (Homo sapiens) (Q07869 whole entry, looked up, the tested form may be a part): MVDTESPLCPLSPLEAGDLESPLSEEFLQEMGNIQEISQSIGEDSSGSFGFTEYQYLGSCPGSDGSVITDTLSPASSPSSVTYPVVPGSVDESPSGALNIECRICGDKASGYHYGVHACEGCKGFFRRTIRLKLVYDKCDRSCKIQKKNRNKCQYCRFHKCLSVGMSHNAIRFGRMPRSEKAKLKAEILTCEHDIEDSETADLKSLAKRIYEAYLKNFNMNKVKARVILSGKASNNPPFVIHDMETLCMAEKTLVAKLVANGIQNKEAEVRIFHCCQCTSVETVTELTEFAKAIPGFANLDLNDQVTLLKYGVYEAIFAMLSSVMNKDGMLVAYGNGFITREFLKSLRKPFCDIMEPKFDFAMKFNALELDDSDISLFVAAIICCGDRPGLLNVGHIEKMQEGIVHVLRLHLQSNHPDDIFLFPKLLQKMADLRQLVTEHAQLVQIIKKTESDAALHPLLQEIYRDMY

CC(C)CC(C)N (stereo not given)
inactive: Potency [1] > 92 µM | Potency [2] | outcome [3] | outcome [4] | outcome [5] | Potency [6] | caspase-3 activation [7] 1.99% | Potency [8] | outcome [9] | outcome [10] | outcome [11] | Potency [12] | Potency [13] | Potency [14] | Potency [15] | Potency [16] | Potency [17] | max response [18] 1.79% | max response [19] 0.53% | Potency [20]

C=CCCl
inactive: Potency [1] > 92 µM | Potency [2] | outcome [3] | outcome [4] | outcome [5] | Potency [6] | caspase-3 activation [7] 0.123% | Potency [8] | outcome [9] | outcome [10] | outcome [11] | Potency [12] | Potency [13] | Potency [14] | Potency [15] | Potency [16] | Potency [17] | max response [18] -5.35% | max response [19] -2.66% | Potency [20]

ClC(Cl)c1ccccc1
inactive: Potency [1] > 92 µM | Potency [2] | outcome [3] | outcome [4] | outcome [5] | Potency [6] | caspase-3 activation [7] 0.485% | Potency [8] | outcome [9] | outcome [10] | outcome [11] | Potency [12] | Potency [13] | Potency [14] | Potency [15] | Potency [16] | Potency [17] | max response [18] -0.698% | max response [19] -0.372% | Potency [20]

O=C(O)CBr
inactive: Potency [1] > 92 µM | Potency [2] | outcome [3] | outcome [4] | outcome [5] | Potency [6] | caspase-3 activation [7] 2.72% | Potency [8] | outcome [9] | outcome [10] | outcome [11] | Potency [12] | Potency [13] | Potency [14] | Potency [15] | Potency [16] | Potency [17] | max response [18] 2.06% | max response [19] 9.96% | Potency [20]

N#CCc1ccccc1
inactive: Potency [1] > 92 µM | Potency [2] | outcome [3] | outcome [4] | outcome [5] | Potency [6] | caspase-3 activation [7] -1.14% | Potency [8] | outcome [9] | outcome [10] | outcome [11] | Potency [12] | Potency [13] | Potency [14] | Potency [15] | Potency [16] | Potency [17] | max response [18] 0.0396% | max response [19] -1.59% | Potency [20]

Clc1cccc(Cl)c1Cl
inactive: Potency [1] > 92 µM | Potency [2] | outcome [3] | outcome [4] | outcome [5] | Potency [6] | caspase-3 activation [7] -0.313% | Potency [8] | outcome [9] | outcome [10] | outcome [11] | Potency [12] | Potency [13] | Potency [14] | Potency [15] | Potency [16] | Potency [17] | max response [18] -3.74% and -0.322% | max response [19] -3.73% and 1.34% | Potency [20]

ClC(Cl)(Cl)C(Cl)(Cl)Cl
inactive: Potency [1] > 92 µM | Potency [2] | outcome [3] | outcome [4] | outcome [5] | Potency [6] | caspase-3 activation [7] -1.3% | Potency [8] | outcome [9] | outcome [10] | outcome [11] | Potency [12] | Potency [13] | Potency [14] | Potency [15] | Potency [16] | Potency [17] | max response [18] -2.99% | max response [19] -0.289% | Potency [20]

CCCBr
inactive: Potency [1] > 92 µM | Potency [2] | outcome [3] | outcome [4] | outcome [5] | Potency [6] | caspase-3 activation [7] 2.6% | Potency [8] | outcome [9] | outcome [10] | outcome [11] | Potency [12] | Potency [13] | Potency [14] | Potency [15] | Potency [16] | Potency [17] | max response [18] -0.188% | max response [19] -3.32% | Potency [20]

CCC(Cl)[N+](=O)[O-] (stereo not given)
inactive: Potency [1] > 92 µM | Potency [2] | outcome [3] | outcome [4] | outcome [5] | Potency [6] | caspase-3 activation [7] -0.0531% | Potency [8] | outcome [9] | outcome [10] | outcome [11] | Potency [12] | Potency [13] | Potency [14] | Potency [15] | Potency [16] | Potency [17] | max response [18] 11.6% | max response [19] -4.85% | Potency [20]

CC(C)(OOC(C)(C)c1ccccc1)c1ccccc1
inactive: Potency [1] > 92 µM | Potency [2] | outcome [3] | outcome [4] | outcome [5] | Potency [6] | caspase-3 activation [7] 4.99% | Potency [8] | outcome [9] | outcome [10] | outcome [11] | Potency [12] | Potency [13] | Potency [14] | Potency [15] | Potency [16] | Potency [17] | max response [18] -0.439% and 3.52% | max response [19] -15.2% and -2.58% | Potency [20]

CN(C)C(=O)Cl
inactive: Potency [1] > 92 µM | Potency [2] | outcome [3] | outcome [4] | outcome [5] | Potency [6] | caspase-3 activation [7] -0.876% | Potency [8] | outcome [9] | outcome [10] | outcome [11] | Potency [12] | Potency [13] | Potency [14] | Potency [15] | Potency [16] | Potency [17] | max response [18] -4.05% | max response [19] -21% | Potency [20]
